Experimental data: PubChem BioAssay (NCATS)
Records with an inconclusive call do not appear. A call without a number means that no potency is given here. A number with no mark means an inactive call. The source made the active and inactive calls. The call rests on the fitted dose curve; in most records, active means well fitted curve in the direction sought with a large enough effect; inconclusive means small, poorly fitted or top-dose-only effect, or another doubt; inactive means no such curve, though single readings can be large; an effect the other way counts as inactive or inconclusive. Where a SMILES comes first, the peptide text is derived from it.

Key:
[1] = target: Calcium and integrin-binding protein 1 (Homo sapiens) (UniProt Q99828); assay: Primary qHTS for Identification of Calcium Integrin Binding Protein 1 (CIB1) Competitor (AID 1508620);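 further: GST tagged CIB1 binding a fluorescein labelled alphaIIb integrin peptide tracer; top concentration of the series differs between compounds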
How it was run: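 CIB1-GST (1 uM final) and compound incubated 15 min at room temperature before adding FITC-alphaIIb peptide tracer (100 nM final). Competition for binding read by fluorescence polarization (ex 480, em 540) after another 15 min at room temperature.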

[2] = Primary qHTS for inhibitors of nuclear receptor binding SET domain protein 2 (NSD2) in an isogenic RCH-ACV NSD2 p.E1099K mutant (9B) (AID 1645876); further: nearly all actives have a fitted effect of over 70% in size; further: potency means the concentration at half of the fitted maximal effect
[3] = Primary qHTS for inhibitors of nuclear receptor binding SET domain protein 2 (NSD2) in an RCH-ACV wild type WT cells (2C) (AID 1645877); further: nearly all actives have a fitted effect of over 70% in size; further: potency means the concentration at half of the fitted maximal effect

Calcium and integrin-binding protein 1 (Homo sapiens), sequence (Q99828 whole entry, looked up): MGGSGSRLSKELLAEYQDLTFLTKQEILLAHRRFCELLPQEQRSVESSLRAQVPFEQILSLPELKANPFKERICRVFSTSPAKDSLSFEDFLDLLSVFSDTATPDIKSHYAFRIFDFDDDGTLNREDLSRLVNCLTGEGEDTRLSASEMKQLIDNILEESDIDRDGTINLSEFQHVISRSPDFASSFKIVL

SMILES	Potency [1]	Potency [2]	Potency [3]	activity change, negative = viability loss [2]	activity change, negative = cell killing [3]	activity change, negative = inhibition [1]
C=C1C(OC(C)=O)CCC2(C)CC3(O)OC(=O)C(C)=C3CC12 (stereo not given)	inactive	inactive	inactive	–	–	–
O=C(/C=C/c1ccc(O)c(O)c1)O[C@H]1[C@@H]2C=CO[C@@H](O[C@@H]3O[C@H](CO)[C@@H](O)[C@H](O)[C@H]3O)[C@@H]2[C@@]2(CO)O[C@@H]12	inactive	inactive	inactive	–	–	–
CC(CC(C)O[C@@H]1O[C@H](CO)[C@@H](O)[C@H](O)[C@H]1O)OC(=O)/C=C/c1ccc(O)cc1 (stereo not given in full)	inactive	inactive	inactive	–	–	–
C[C@@H]1CC[C@]2(C(=O)O)CC[C@]3(C)C(=CCC4[C@@]5(C)C[C@@H](O)[C@@H](O)C(C)(C)C5CC[C@]43C)C2[C@]1(C)O (stereo not given in full)	inactive	inactive	inactive	–	–	–
O=C(O)C(Cc1ccccc1)NC(=O)C1CCCN1 (stereo not drawn) (H-Pro-Phe-OH; configuration not given here)	inactive	inactive	inactive	–	–	–
C[C@]12CC[C@@H]3c4ccc(O)cc4CC[C@H]3[C@@H]1C[C@@H](O[C@@H]1O[C@H](C(=O)O)[C@@H](O)[C@H](O)[C@H]1O)[C@@H]2O	inactive	inactive	inactive	–	–	–
CC(=O)[C@@H]1C[C@H](C(C)(C)O[C@@H]2O[C@H](CO)[C@@H](O)[C@H](O)[C@H]2O)CC[C@@]2(CO)OC(=O)C[C@@H]12	inactive	inactive	inactive	–	–	–
C=C1[C@H](OC(C)=O)[C@H]2[C@@H](OC(C)=O)C(C)C[C@]2(OC(C)=O)C(=O)[C@H](C)/C=C/C(C)(C)C(=O)[C@H](OC(=O)C(C)C)[C@H]1OC(C)=O (stereo not given in full)	inactive	inactive	inactive	–	–	–
COC1OC(=O)C2=C1C1(C)CCCC(C)(C)C1CC2O (stereo not given)	inactive	inactive	inactive	–	–	–
CC1(C)CCC2(C(=O)O)C(O)CC3(C)C(=CCC4C5(C)CCC(OC6OC(CO)C(O)C(O)C6OC6OC(CO)C(O)C(O)C6OC6OCC(O)(CO)C6O)C(C)(C)C5CCC43C)C2C1 (stereo not given)	inactive	–	–	3.44% [at 9.23 µM]	2.63% [at 9.23 µM]	–
COc1cc(/C=C/C(=O)O[C@@H]2C[C@](O)(C(=O)O)C[C@@H](O)[C@H]2O)ccc1O	inactive	inactive	inactive	–	–	–
CC1(CO)CCCC2(C)C3COC(=O)C3=CC(O)C12 (stereo not given)	inactive	inactive	inactive	–	–	–
CC1(C)[C@@H]2CC=C(CO[C@@H]3O[C@H](CO[C@@H]4OC[C@H](O)[C@H](O)[C@H]4O)[C@@H](O)[C@H](O)[C@H]3O)[C@H]1C2	inactive	inactive	inactive	–	–	–
Cc1cn2cc(CC(=O)N3CCC4(CC3)CN(Cc3ccc(-n5nccn5)cc3Cl)C4)nc2s1	inactive	inactive	inactive	–	–	–
COC(=O)C1=COC(O[C@@H]2O[C@H](COC(=O)/C=C/c3ccc(O)cc3)[C@@H](O)[C@H](O)[C@H]2O)C2C(CO)=CCC12 (stereo not given in full)	inactive	inactive	inactive	–	–	–
CC1CCC2(C(=O)O)CCC3(C)C(=CCC4C5(C)C[C@@H](O)[C@@H](O)C(C)(CO)C5CCC43C)C2C1(C)O (stereo not given in full)	inactive	6.32 µM (active)	3.17 µM (active)	–	–	–
COC(=O)c1cc(OC)cc(OC)c1C(=O)c1c(OC)cc2c(c1O)C1CCC(O)C(C)(O2)O1 (stereo not given)	inactive	inactive	inactive	–	–	–
C=CC(C)(O)C1CC2C3(C)CCCC(C)(C)C3C(O)C(O)C2(C)O1 (stereo not given)	inactive	inactive	inactive	–	–	–
COC(=O)c1ccccc1O[C@@H]1O[C@H](CO[C@@H]2OC[C@@H](O)[C@H](O)[C@H]2O)[C@@H](O)[C@H](O)[C@H]1O	inactive	inactive	inactive	–	–	–
C=C1C2(C)CC3C4(C)C=CC(=O)OC(C)(C)C4CCC3(C)C1(C(=O)OC)C(=O)C(C)(O)C2=O (stereo not given)	inactive	inactive	inactive	–	–	–
O=C(/C=C/c1ccc(O)cc1)O[C@H]1[C@H](OC2CCCCC2O)O[C@H](CO)[C@@H](O)[C@@H]1O (stereo not given in full)	inactive	inactive	inactive	–	–	–
CC(C)=CCC/C(C)=C/CO[C@@H]1O[C@H](CO[C@@H]2O[C@@H](CO)[C@H](O)[C@H]2O)[C@@H](O)[C@H](O)[C@H]1O	inactive	inactive	inactive	–	–	–
CC(C)C(NC(=O)c1ccc(O)cc1)C(=O)N1CCCC1C(=O)Nc1c(O)cccc1C(=O)O (stereo not given)	inactive	inactive	inactive	–	–	–
COc1ccc(/C=C/C(=O)O[C@@H]2[C@@H](O)[C@@H](O)[C@H](O[C@H]3[C@@H]4C=CO[C@@H](O[C@@H]5O[C@H](CO)[C@@H](O)[C@H](O)[C@H]5O)[C@@H]4[C@@]4(CO)O[C@@H]34)O[C@H]2C)cc1	inactive	inactive	inactive	–	–	–
C/C=C(/C)C(=O)OC1CC(C)(C)CC2C3=CCC4C5(C)CCC(OC6OC(C)C(OC7OC(C(=O)O)C(O)C(OC8OC(CO)C(O)C(O)C8OC8OC(CO)C(O)C(O)C8O)C7O)C(O)C6O)C(C)(C)C5CCC4(C)C3(C)C(OC(=O)/C=C/C=C/C=C/CCC)C(OC(C)=O)C12CO (stereo not given)	–	–	–	-8.21% [at 9.23 µM]	-14.8% [at 9.23 µM]	0.802% [at 12.4 µM]
